Shown is part of a subset that was picked to be rich in hits.
Methyltransferases = Primary Screen for Target Class Profiling of Small Molecule Inhibitors of Methyltransferases | 25,000 tested, 3.9% active | AID 1745853, 2022 | purified enzyme, MTase-Glo SAH luminescence; stronger effect = lower value | calls only at 40 µM; call rule not given here
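Each enzyme was reacted with SAM and its substrate, with compounds tested once at 40 uM; SAH formed was read by MTase-Glo luminescence.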
Large screens that a line does not name were inactive; ! = not confirmed by another sample.

CC(C)CCN1C(=O)c2ccccc2CC1(C)C(=O)NC1CCCCCCC1 (configuration not stated)	none
C=C[C@H]1[C@H](O[C@@H]2O[C@H](CO)[C@@H](O)[C@H](O)[C@H]2O)OC=C2C(=O)OCC[C@]21O	none
C[C@](N)(Cc1ccc(O)cc1)C(=O)O	none
C[C@@H]1CN(c2c(F)c(F)c3c(=O)c(C(=O)O)cn(C4CC4)c3c2F)C[C@H](C)N1	none
CC(C)Cn1c(=O)c2ccccc2n2c(CCC(=O)NC3CCC(C)CC3)nnc12 (configuration not stated)	none
O=c1c2ccccc2n2c(-c3ccc(Br)cc3)nnc2n1Cc1ccc(F)cc1	none
Cc1ccc(NC(=O)Cn2c(=O)oc3cc(S(=O)(=O)N4CC(C)CC(C)C4)ccc32)cc1C (configuration not stated)	none
C=CCn1c(=O)c2ccc(C(=O)NC(C)CC)cc2n2c(=O)n(CC(=O)N(C)c3ccccc3)nc12 (configuration not stated)	none
CCCn1c(=O)c2ccc(C(=O)NC3CCCCC3)cc2n2c(SCC(=O)NC3CCCC3)nnc12	none
CN1C(=O)c2cc(NC(=O)c3cccc(N(C)C)c3)ccc2N2CCN=C12	none
COc1ccccc1CNS(=O)(=O)c1cc2c(cc1C)n(C)c(=O)n2C	none
CCCN1C(=O)c2c(C(=O)NCc3cccc(Br)c3)ncn2CC1(C)C(=O)NCc1ccccc1 (configuration not stated)	none
Cc1ccc(Cn2c(=O)c3ccccc3n3c(CCC(=O)N4CCN(c5ccccc5)CC4)nnc23)cc1	none
CC1CCC(NC(=O)C2c3cccn3CC(=O)N2CCC2=CCCCC2)CC1 (configuration not stated)	none
CCOc1ccc(N2C(=O)c3cc4sc(CC)cc4n3CC2(C)C(=O)NC2CCCCC2)cc1 (configuration not stated)	none
C=CCn1c(=O)c2ccc(C(=O)NC(C)C)cc2n2c(=O)n(CC(=O)NC(C)CC)nc12 (configuration not stated)	none
CCC(C)NC(=O)c1ccc2c(=O)n(CC(C)C)c3nn(Cc4c(F)cccc4Cl)c(=O)n3c2c1 (configuration not stated)	none
COc1cc(C2Oc3c(OC)cc(CCCO)cc3C2CO)ccc1O[C@H]1O[C@H](C)[C@@H](O)[C@H](O)[C@@H]1O (some centres not stated)	none
CC(C)NC(=O)c1ccc2c(=O)n(Cc3ccccc3)c3nn(Cc4ccc(F)cc4)c(=O)n3c2c1	none
CSc1ccc(CCN2C(=O)c3cc4ccccc4n3CC2(C)C(=O)NC2CCCC2)cc1 (configuration not stated)	none
CC1(C)COC(=O)[C@@H]1O[C@@H]1O[C@H](CO)[C@@H](O)[C@H](O)[C@H]1O	none
CCCN1C(=O)c2cc3occc3n2CC1(C(=O)NC1CCCCCCC1)c1ccccc1 (configuration not stated)	none
CC(C)OCCCn1c(=O)c2ccccc2n2c(SCc3ccccc3F)nnc12	none
COc1ccc2cc3n(c2c1)CC(C)(C(=O)NC1CCCC1)N(Cc1ccccc1OC)C3=O (configuration not stated)	none
CCCNc1ccc2ncc(-c3ccc4[nH]ncc4c3)n2n1	Methyltransferases active
Cc1ccccc1N1C(=O)c2cc3occc3n2CC1(C)C(=O)NC1CCCC(C)C1C (configuration not stated)	none
CC1CCN(S(=O)(=O)c2ccc3c(ccn3CC(=O)NCc3ccccc3)c2)CC1	none
CCN(CC)CCCNC(=O)c1cc2n(n1)CC(C)(C(=O)NCc1ccccc1)N(C)C2=O (configuration not stated)	none
C=CC(=O)Nc1ccc2ncnc(Nc3cccc(Br)c3)c2c1	Methyltransferases active
COc1ccc(NC(=O)CCc2nnc3n(CCc4ccccc4)c(=O)c4ccccc4n23)cc1	none
CCOc1ccccc1NC(=O)N1Cc2c(sc3c2CCCC3)-n2cccc2C1c1cccc(F)c1 (configuration not stated)	none
CC1CCC(NC(=O)C2(C)Cn3c(ccc3-c3ccccc3)C(=O)N2Cc2cccc(F)c2)CC1 (configuration not stated)	none
O=C(Cn1c(=O)oc2cc(S(=O)(=O)N3CCCC3)ccc21)NCCC1=CCCCC1	none
Cc1noc(C)c1-c1cc(-c2ccncc2)cn2cncc12	none
CC(C)(O)C1CC=C(C(=O)OC[C@H]2O[C@@H](Oc3cc(C(=O)O)cc(O)c3O)[C@H](O)[C@@H](O)[C@@H]2O)CC1 (some centres not stated)	Methyltransferases active
CCCC(=O)NCCc1c2n(c3ccc(OC)cc13)CCCc1ccccc1-2	Methyltransferases active
COc1ccc(CCc2nc3c(C)c(-c4c(C)noc4C)c(C)cc3n2CCN2CCOCC2)cc1	Methyltransferases active!
Fc1cccc(-c2nnn3c2nc(NCC2CCCO2)c2cc(Cl)ccc23)c1 (configuration not stated)	none
CC(C)(O)C1CC=C(C(=O)OCC2OC(Oc3c(O)cc(C(=O)O)cc3O)C(O)C(O)C2O)CC1 (configuration not stated)	Methyltransferases active
NC(=O)c1cccc2cn(-c3ccc([C@@H]4CCCNC4)cc3)nc12	Methyltransferases active!
COCCCNC(=O)C1(C)Cn2nc(-c3ccccc3)cc2C(=O)N1c1cccc(Cl)c1C (configuration not stated)	none
Cc1coc2c1C(=O)C(=O)c1c-2ccc2c1CCCC2(C)C	Methyltransferases active
CC(C)=C1CC2C(CCC2(C)O)C(C)(O)CC1=O (configuration not stated)	Methyltransferases active
O=[S+]1([O-])NC2(CCN(Cc3ccccc3C(F)(F)F)C2)CNc2ccccc21 (configuration not stated)	none
CSc1cccc(N2C(=O)c3cc4ccccc4n3CC2(C)C(=O)NCCC(C)C)c1 (configuration not stated)	none
CC(C)NC(=O)c1ccc2c(=O)n(C(C)C)c3nn(Cc4ccccc4Cl)c(=O)n3c2c1	none
Cc1ccc(Cn2c(=O)c3ccccc3n3c(CCC(=O)N4CCN(c5cc(C)ccc5C)CC4)nnc23)cc1	none
CCOC(=O)c1cc2n(n1)CC(C)(C(=O)NCCC(C)C)N(c1ccc(C)c(F)c1)C2=O (configuration not stated)	none
Cc1ccc(Cn2nc3n(CCc4ccccc4)c(=O)c4ccccc4n3c2=O)cc1	none
CCCN1C(=O)c2cc(C(=O)NCc3ccc(OC)cc3OC)nn2CC1(C)C(=O)NC1CCCC1 (configuration not stated)	none
O=C(/C=C/c1ccc(O)c(O)c1)O[C@@H]1[C@@H](O)[C@H](OC2CCCCC2O)O[C@H](CO)[C@H]1O (some centres not stated)	none
COc1ccccc1CNS(=O)(=O)c1cc2[nH]c(=O)[nH]c2cc1C	none
CCC(C)NC(=O)c1ccc2c(=O)n(C)c3nn(CC(=O)Nc4ccc(C)cc4Cl)c(=O)n3c2c1 (configuration not stated)	none

High-throughput results: PubChem BioAssay, National Center for Advancing Translational Sciences (NCATS)
